This is a sample that favours compounds with a hit; in the whole collection about 2.4% have one here.
HTT prom inh – HTT promoter inhibition. actives 0.93% (n = 48,000). Potency, µM (top dose mostly 57.5 µM), without a hit: at the highest dose activity change, negative = inhibition, most hits filed as inhibitors. HEK293 HTT promoter firefly luciferase reporter, 24 h; note: nearly all actives have a fitted effect of over 50% in size
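Luminescence was read after Dual-Glo reagent and a 10 min room-temperature incubation. Values were normalized to vehicle (0% activity) and zero RLU (-100% activity). Reporter HEK293 cells had been exposed to compounds (up to 57.5 uM final) for 24 h.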
HTT-AS promoter – activators of huntingtin-antisense promoter activity. AID 1508624. HEK293 HTT-AS promoter firefly luciferase reporter, 24 h; response scale: percent change from vehicle, -100% = no light. Potency, µM (doses to about 57.5 µM), for the others: top-dose activity change, positive = activation, most hits filed as activators. actives 0.24% (n = 48,000); note: nearly all actives have a fitted effect of over 55% in size
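HEK293 luciferase promoter-reporter cells (2,500/well) plated 24 h, then compounds added at up to 57.5 uM final for 24 h at 37 °C. Firefly luminescence by Dual-Glo, normalized to vehicle (0%) and zero RLU (-100%).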
NTMT1 inhibitor – blocks human N-terminal methyltransferase 1 activity; Q9BV86; NTMT1 MTase-Glo SAH luminescence, purified enzyme; Potency, µM (titrated, usually from 114 µM), for inactives: top-dose activity change, negative = inhibition, actives largely listed as inhibitors; actives 2.5% (n = 59,000);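 note: plate controls were DMSO vehicle for no effect and no enzyme for full effect; nearly all actives have a fitted effect of over 65% in size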
Target sequence (Q9BV86 whole entry, looked up): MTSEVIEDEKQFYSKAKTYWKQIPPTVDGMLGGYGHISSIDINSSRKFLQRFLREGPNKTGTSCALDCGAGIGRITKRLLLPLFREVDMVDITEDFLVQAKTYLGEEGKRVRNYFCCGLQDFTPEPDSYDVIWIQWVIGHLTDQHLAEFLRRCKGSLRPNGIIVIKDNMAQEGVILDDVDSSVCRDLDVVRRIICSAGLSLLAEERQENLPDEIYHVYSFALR
* hit, by the source's call; ? = inconclusive; nt = no result given; ! = a repeat was not active; [ ] = dose if it differs, or a comment. Calls come from the whole dose curve; as a rule, active = well fitted curve in the direction sought with a large enough effect; inconclusive = small, poorly fitted or top-dose-only effect, or another doubt; inactive = no such curve, though single readings can be large; an effect the other way counts as inactive or inconclusive. Potency is the fitted concentration of half-maximal effect.

SMILES	HTT prom inh	HTT-AS promoter	NTMT1 inhibitor
CCOc1ccc(-c2nc3cc(NC(=O)COc4cccc(C)c4)ccc3o2)cc1	-19%	-18%	?
COc1ccc(-n2c(C)c(C(C)=O)c3ccccc32)cc1	nt	nt	4%
CC(C)C(=O)OC[C@H]1O[C@@H](n2ccc(N)nc2=O)[C@](C)(F)[C@@H]1OC(=O)C(C)C	nt	nt	3%
O=C1Nc2ccccc2/C1=C/c1cc(Cl)c(O)c(Cl)c1	nt	nt	35µM*!
CCc1ccc(S(=O)(=O)N(C(=O)c2ccncc2)c2ccc3oc(C)c(C(=O)OC)c3c2)cc1	13µM*	-87%	17%
COC(=O)C(CC1(O)c2ccccc2N2C(=O)C(C)(C)N(O)C21)n1cnc2ccccc2c1=O (stereo not given)	nt	nt	12%[29.8 µM]
Cc1ccc(NC(=O)n2ncc3c(C)cccc32)c(C)c1	56%	7.1µM*	-7%
N#Cc1ccnc(N2C(=O)CC[C@H]2C(=O)N(c2cncc(F)c2)C(C(=O)NC2CC(F)(F)C2)c2ccccc2Cl)c1 (stereo not given in full)	nt	nt	6%
COc1cc(N2CCN(C)CC2)ccc1Nc1nccc(-c2cn(C)c3cnccc23)n1	nt	nt	-19%
Nc1nc(O)c(C2=C3C(=Nc4ccccc43)C(=O)NCC2)[nH]1	nt	nt	24%[57.5 µM]
Cc1cccc(NC(=O)c2c(NC(=O)c3ccccc3)sc3c2CCCC3)c1	-1%	-11%	45µM*
CCOC(=O)c1cc(C)n(CC2CCC(C(=O)Nc3ccc(Cl)cc3)CC2)c1C (stereo not given)	4µM*	-93%	4%
CCc1nnc2c(Nc3ccc(N(CC)CC)cc3C)nc3ccccc3n12	12%	-7%	89µM*
CC(=O)Nc1ccc(C(=O)NC(C)(C)C)cc1	nt	nt	5%
CCCC1=CC2=C(CO1)C(=O)C(C)(O)C(OC(=O)c1c(C)cc(OC)cc1O)C2 (stereo not given)	nt	nt	5%[29.8 µM]
Cc1ccc(-n2nc3c(=O)n(C(C)C(=O)NCc4ccccc4C)nc(C)c3c2C)cc1 (stereo not given)	?	-43%	?
O=c1[nH]cnc2nc[nH]c12	20%	5%	22µM*
COc1cc(C(=O)Nc2ccc3nc4n(c(=O)c3c2)CCCCC4)cc(OC)c1OC	-14%	-11%	50µM*
O=C(Cc1ccc(Cl)c(Cl)c1)Nc1ccc(S(=O)(=O)Nc2cncnc2)cc1	nt	nt	17%
COc1ccc2c(c1)C=C1Cn3c-2c(C2CCCCC2)c2ccc(cc23)C(=O)NS(=O)(=O)N(C)CCOCCN(C)C1=O	nt	nt	45µM*
CC1(C)Cc2c(sc(NC(=S)NC(=O)c3ccccc3)c2C(=O)O)CO1	-22%	-34%	79µM*!
COc1c(N2CC3CCCNC3C2)c(F)cc2c(=O)c(C(=O)O)cn(C3CC3)c12 (stereo not given)	nt	nt	4%[57.5 µM]
O=C(O)C(O)Cc1ccc(O)c(O)c1 (stereo not given)	7%	-7%	89µM*!
COc1ccc(C(=O)N2CCN(c3nc4c(OC)cccc4s3)CC2)cc1OC	28µM*	-26%	9%
CS(=O)(=O)N1CCCc2cc(C(=O)Nc3cccc(C(F)(F)F)c3)ccc21	?	-40%	-16%
SMILES	HTT prom inh	HTT-AS promoter	NTMT1 inhibitor
O=C(NC1CCCc2c1cnn2-c1ccc(F)cc1F)c1cccc(=O)[nH]1 (stereo not given)	nt	nt	13%
Nc1ccc(-c2cnc(N)c(-c3ccc(Cl)cc3)c2)cn1	nt	nt	6%
COc1ccccc1-c1cc2nc(C)c(CCC(=O)NCCc3ccc(SC)cc3)c(C)n2n1	20µM*	-74%	-1%
CCOC(=O)c1c(NC(=O)/C=C/c2ccc(OC)c(OC)c2)sc(C(C)=O)c1C	-8%	-13%	5%
Cc1nnc(-c2cnn(C)c2N)n1CCCc1cccnc1	nt	nt	11%
CCOC(=O)c1ccc(N2C(=O)c3n[nH]c(-c4cccs4)c3C2c2ccc(OCC)cc2)cc1 (stereo not given)	?	-42%	5%
O=C(O)c1c(-c2ccccc2)no[n+]1[O-]	nt	nt	-1%[57.5 µM]
CCC12CCCN3CCc4c(n(c5ccccc45)C(O)C1)C32 (stereo not given)	nt	nt	7%[57.5 µM]
CCc1cccc(NS(=O)(=O)c2ccc(-n3cccn3)cc2)c1	35µM*	-40%	0%
O=c1[nH]c2ccc(NCc3ccc(-c4ccccc4)o3)cc2[nH]1	?	-32%	-9%
COC(=O)C1=CC[C@H](c2ccc(C)cc2)N(S(=O)(=O)c2ccc(C)cc2)[C@@H]1c1ccc(C(C)(C)C)cc1	nt	nt	-1%
CC(C)c1ccc(NC(=O)c2ccc(F)c(S(=O)(=O)N3CCc4ccccc43)c2)cc1	?	-29%	-4%
Cc1ccc(CNCc2cccn2-c2nnc(N3CCCC3)s2)cc1	-34%	5%	-19%
Cc1ccc(NC(=O)CSc2nnc3[nH]c(=O)cc(-c4ccccc4)n23)cc1Cl	55%	14µM*	-5%
CCn1c(=O)c(-c2ccc(-c3cncc(C)n3)cc2Cl)cc2cnc(NCCC3CCN(C)CC3)nc21	nt	nt	-11%[12.6 µM]
COC(=O)c1c(NC(=O)COc2c(C)cccc2C)sc2c1CCCC2	?	-30%	1%
Cc1ccc(-n2ncc3c(Nc4cccc(C)c4C)ncnc32)cc1	-9%	-20%	-3%
CCn1c(=O)c(-c2ccc(Cl)cc2Cl)cc2cnc(Nc3ccc(N4CCNCC4)c(F)c3)nc21	nt	nt	50µM*!
COc1ccc(-c2noc(CSc3nc(N)cc(=O)[nH]3)n2)cc1	22µM*	-91%	-20%
O=C1CCCC2=C1C(c1[nH]ncc1Cl)N=C(Nc1nc3ccccc3s1)N2 (stereo not given)	nt	nt	7%
O=C(Nc1ccc(S(=O)(=O)Nc2nccs2)cc1)c1cccc2ccccc12	nt	nt	-7%
CC(=O)O[C@H]1C[C@@H]2[C@]3(CC[C@]4(C)[C@@H](C5(C)CCC(C(C)(C)O)O5)[C@@H](O)C[C@@]24C)C[C@@]32CC[C@H](O[C@@H]3OC[C@@H](O)[C@H](O)[C@H]3O)C(C)(C)[C@H]12 (stereo not given in full)	nt	nt	20%[12.6 µM]
N#Cc1c(-c2ccc(Cl)c([N+](=O)[O-])c2)no[n+]1[O-]	nt	nt	0%[57.5 µM]
CC(=O)c1ccc(N2CCN(S(=O)(=O)c3ccc4c(c3)oc(=O)n4C)CC2)cc1	nt	nt	3%
CCCCNc1ncc2c(-c3ccc(CN4CCN(C)CC4)cc3)cn(C3CCC(O)CC3)c2n1 (stereo not given)	nt	nt	79µM*!
SMILES	HTT prom inh	HTT-AS promoter	NTMT1 inhibitor
CC(C)NC(=O)C1CCN(C(=O)c2cc3sccc3n2Cc2ccc(Cl)cc2)CC1	8.9µM*	-60%	11%
CCc1ccc(CNC(=O)C2CCCN(c3nn4cc(-c5ccc(F)cc5)nc4s3)C2)cc1 (stereo not given)	4µM*	-73%	-9%
Cc1cccc(NC(=O)c2c(NC(=O)c3ccccc3)sc3c2CCC3)c1	27%	18%	2%
CCOc1ccccc1CNc1ncnc2ccc(-c3c(C)noc3C)cc12	nt	nt	-17%[57.5 µM]
Cc1ccc(Nc2ncnc3c2cnn3-c2ccccc2)c(C)c1	23%	?	11µM*
Cc1ccc(-c2nn3c(-c4ccccc4)nnc3s2)cc1NC(=O)c1ccc(-c2cccc(Cl)c2)o1	nt	nt	-4%
COc1cccc(CNC(=O)c2nc(Cn3nc(C)c(Br)c3C)no2)c1	-28%	-2%	-15%
CCOC(=O)c1cnn(-c2ccc(C(=O)Nc3ccc(C(C)=O)cc3)cc2)c1N	-7%	-7%	5%
CC(=O)Nc1ccc(NS(=O)(=O)c2cc(Br)cc3c2N(C(=O)C2CC2)CC3)cc1	-13%	-21%	2%
Cc1cc(N[S+](=O)([O-])c2ccc(NC(=O)Cc3ccc(F)c(C)c3)cc2)no1	nt	nt	8%
CCc1ccc(NC(=O)Cn2c(=O)oc3cc(S(=O)(=O)N4CCCCCC4)ccc32)cc1	?	-49%	0%

From PubChem
